Measurements as given in PubChem BioAssay (Tox21).
Inconclusive results are not listed. Calls of active or inactive are those of the source. Unless noted, calls follow the shape of the dose curve; as a rule, active = well fitted curve in the direction sought with a large enough effect in the repeat runs; inconclusive = weak or mixed curves; inactive = no such curve, though single readings can be large; an effect the other way counts as inactive or inconclusive.

Key:
[1] = qHTS assay to identify small molecule antagonists of the vitamin D receptor (VDR) signaling pathway - cell viability counter screen (AID 743225); also: % is scaled to controls: 0 for no effect and ±100 for the full control effect; nearly all actives have a fitted effect of over 50% in size
How it was run: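 HEK293T VDR-bla; cpd + 1a,25-(OH)2D3 3 nM final, 16 h 37C/5% CO2; B/G FRET substrate 2 h RT; then CellTiter-Glo 30 min RT, luminescence.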

[2] = qHTS assay to identify small molecule agonists of the NFkB signaling pathway - cell viability counter screen (AID 1159515; calls by dose curve; also: series mostly up to about 61 µM; % is scaled to controls: 0 for no effect and ±100 for the full control effect; nearly all actives have a fitted effect of over 55% in size)
How it was run: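 NFkB-bla ME-180 cells, 2,000/well, plated overnight at 37 C; compound added for 5 hr at 37 C. Viability read in the same wells as the bla reporter, by CellTiter-Glo luminescence after 30 min at room temperature.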

[3] = qHTS assay to identify small molecule agonists of the endoplasmic reticulum stress response signaling pathway (AID 1159516; active = well fitted activation curve with a large enough effect in the signal ratio in the repeat runs, not every such curve was filed as active; the % refers to the signal ratio; also: % is scaled to controls: 0 for no effect and ±100 for the full control effect)
How it was run: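 CellSensor ESRE-bla HeLa cells, 1,500 per well, plated overnight, then exposed to compounds for 5 hr at 37 C. Beta-lactamase reporter read with LiveBLAzer B/G FRET substrate after 2 hr at room temperature, 405 nm excitation, 460 and 530 nm emission.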

[4] = qHTS assay to identify small molecule agonists of the endoplasmic reticulum stress response signaling pathway - cell viability counter screen (AID 1159517; calls by dose curve;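 also: HeLa cells carrying an ER stress response element beta-lactamase reporter; series mostly up to about 61 µM; % is scaled to controls: 0 for no effect and ±100 for the full control effect; nearly all actives have a fitted effect of over 50% in size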)
How it was run: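 CellTiter-Glo was added to wells already read for beta-lactamase FRET, and luminescence was recorded 30 min later. Cells: ESRE-bla HeLa, 1,500 per well, compound exposure 5 hr at 37 C.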

[5] = qHTS assay to identify small molecule antagonists of the retinoid-related orphan receptor gamma (ROR-gamma) signaling pathway - cell viability counter screen (AID 1159520); also: % is scaled to controls: 0 for no effect and ±100 for the full control effect; nearly all actives have a fitted effect of over 50% in size
How it was run: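 Tet-on ROR gamma CHO cells (1,000/well) were plated 4 hr, given compounds in DMSO for 2 hr at 37 C, then induced with 1 uM final doxycycline for 16 hr. Viability was read as ATP by CellTiter-Glo luminescence after 30 min.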

[6] = target: Nuclear receptor ROR-gamma (Homo sapiens) (UniProt P51449); assay: qHTS assay to identify small molecule antagonists of the retinoid-related orphan receptor gamma (ROR-gamma) signaling pathway (AID 1159521;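 also: CHO cells with doxycycline inducible ROR-gamma driving an RORE luciferase reporter; top concentration of the series differs between compounds; % is scaled to controls: 0 for no effect and ±100 for the full control effect; nearly all actives have a fitted effect of over 50% in size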)
How it was run: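 Cells were plated, rested 4 h at 37 C, exposed to compounds for 2 h, then given 1 uM final doxycycline hyclate to induce RORγ expression. After 16 h, ONE-Glo luminescence from the ROR response element reporter was measured.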

[7] = qHTS assay to identify small molecule agonists of the AP-1 signaling pathway - cell viability counter screen (AID 1159525; calls by dose curve; also: nearly all actives have a fitted effect of over 55% in size)
How it was run: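 ME-180 AP-1-bla, 2500 cells/well, Opti-MEM + 0.5% dialyzed FBS; overnight 37 °C; cpd 15-pt titration, 5 h 37 °C; CellTiter-Glo 30 min RT; luminescence read; normalised to TOAB and DMSO controls.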

[8] = qHTS assay to identify small molecule agonists of the AP-1 signaling pathway (AID 1159526; calls by dose curve; also: % is scaled to controls: 0 for no effect and ±100 for the full control effect)
[9] = target: Retinoic acid receptor RXR-alpha (Homo sapiens) (UniProt P19793); assay: qHTS assay to identify small molecule agonists of the RXR signaling pathway (AID 1159527; calls by dose curve; also: nearly all actives have a fitted effect of over 35% in size; also: potency is read from the fitted curve at half-maximal effect; as to activation: % is scaled to controls: 0 for no effect and ±100 for the full control effect)
How it was run: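 Cells plated at 2,000/well, rested 5 hr at 37 C, pin-dosed with DMSO compound solutions, incubated 16 hr, then loaded with B/G FRET substrate for 2 hr at RT before dual-emission fluorescence reading.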

[10] = qHTS assay to identify small molecule agonists of the RXR signaling pathway - cell viability counter screen (AID 1159529)
How it was run: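 Steps: seed RXR-alpha-UAS-bla HEK 293T cells in assay medium containing 2% charcoal-stripped FBS; incubate 5 hr; add compounds in DMSO; incubate 16 hr at 37 C; after the bla read, add CellTiter-Glo and read luminescence at 30 min.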

[11] = qHTS assay to identify small molecule antagonists of the retinoid acid receptor (RAR) signaling pathway - cell viability counter screen (AID 1159551); also: % is scaled to controls: 0 for no effect and ±100 for the full control effect; nearly all actives have a fitted effect of over 35% in size
How it was run: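 C3RL4 RARE-luciferase cells, 1,000/well, incubated overnight, then dosed with compound plus 1 uM retinol (final). After 6 hr at 37 C, viability read by CellTiter-Glo ATP luminescence following 30 min at room temperature.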

[12] = qHTS assay to identify small molecule antagonists of the retinoic acid receptor (RAR) signaling pathway (AID 1159552)
How it was run: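 Retinol at 1 uM final stimulated RARE-luciferase expression in C3RL4 cells exposed to test compounds for 6 hr at 37 C. Reduced luminescence, read 30 min after detection reagent, indicated pathway antagonism.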

[13] = qHTS assay to identify small molecule agonists of the retinoic acid receptor (RAR) signaling pathway (AID 1159553); also: % is scaled to controls: 0 for no effect and ±100 for the full control effect
How it was run: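 C3RL4 RARE-luciferase cells were seeded at 1,000/well and grown overnight at 37 C, then exposed to compounds for 6 hr at 37 C, 5% CO2. Luciferase reagent was added and luminescence was read after 30 min at room temperature.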

[14] = qHTS assay to identify small molecule antagonists of the estrogen related receptor (ERR) signaling pathway from Tox21 library - cell viability counter screen (AID 1224834); also: % is scaled to controls: 0 for no effect and ±100 for the full control effect; nearly all actives have a fitted effect of over 30% in size
How it was run: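 ERR reporter cells, 2,000 per well, rested 6 h, then exposed to compound in DMSO for 17.5 hours at 37 C. Viability read as fluorescence after 30 min with CellTiter-Fluor.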

[15] = target: Luciferin 4-monooxygenase (Photinus pyralis) (UniProt P08659); assay: qHTS assay to identify small molecule inhibitors of firefly luciferase (AID 1224835); also: series mostly up to about 120 µM; % is scaled to controls: 0 for no effect and ±100 for the full control effect; nearly all actives have a fitted effect of over 25% in size
How it was run: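 Quantitative HTS format; KM concentrations of both substrates. Purified P. pyralis FLuc activity quantified from luminescence images.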

[16] = qHTS assay to identify small molecule agonists of the constitutive androstane receptor (CAR) signaling pathway - cell viability counter screen (AID 1224836); also: series mostly up to about 92 µM; % is scaled to controls: 0 for no effect and ±100 for the full control effect; nearly all actives have a fitted effect of over 45% in size
How it was run: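 Cells were seeded and incubated 4 hrs. Compounds were added across 15 concentrations together with PK11195 at 0.75 uM final. Plates were incubated 23 hrs at 37 C. CellTiter-Fluor was added and fluorescence measured.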

[17] = qHTS assay to identify small molecule antagonists of the constitutive androstane receptor (CAR) signaling pathway - cell viability counter screen (AID 1224837); also: series mostly up to about 92 µM; % is scaled to controls: 0 for no effect and ±100 for the full control effect; nearly all actives have a fitted effect of over 45% in size
How it was run: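 HepG2 cells stably carrying hCAR and CYP2B6-2.2kb reporter, stimulated with 50 nM CITCO and compounds at 15 concentrations for 23 h at 37 C. Viability measured by CellTiter-Fluor fluorescence.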

[18] = qHTS assay to identify small molecule antagonists of the estrogen related receptor signaling pathway with the pleiotropic PPARgamma coactivator (PGC) from Tox21 10K library - cell viability counter screen (AID 1224840; active = well fitted cell-killing curve with a large enough effect in the repeat runs, not every such curve was filed as active; also: % is scaled to controls: 0 for no effect and ±100 for the full control effect; nearly all actives have a fitted effect of over 40% in size)
How it was run: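 PGC/ERR cells (2,000/well) plated 6 h, then compound-treated for 17.5 h at 37 C. Viability measured by CellTiter-Fluor fluorescence after 30 min at 37 C, multiplexed with the pathway assay.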

Chain of Luciferin 4-monooxygenase (Photinus pyralis) (P08659 whole entry, looked up): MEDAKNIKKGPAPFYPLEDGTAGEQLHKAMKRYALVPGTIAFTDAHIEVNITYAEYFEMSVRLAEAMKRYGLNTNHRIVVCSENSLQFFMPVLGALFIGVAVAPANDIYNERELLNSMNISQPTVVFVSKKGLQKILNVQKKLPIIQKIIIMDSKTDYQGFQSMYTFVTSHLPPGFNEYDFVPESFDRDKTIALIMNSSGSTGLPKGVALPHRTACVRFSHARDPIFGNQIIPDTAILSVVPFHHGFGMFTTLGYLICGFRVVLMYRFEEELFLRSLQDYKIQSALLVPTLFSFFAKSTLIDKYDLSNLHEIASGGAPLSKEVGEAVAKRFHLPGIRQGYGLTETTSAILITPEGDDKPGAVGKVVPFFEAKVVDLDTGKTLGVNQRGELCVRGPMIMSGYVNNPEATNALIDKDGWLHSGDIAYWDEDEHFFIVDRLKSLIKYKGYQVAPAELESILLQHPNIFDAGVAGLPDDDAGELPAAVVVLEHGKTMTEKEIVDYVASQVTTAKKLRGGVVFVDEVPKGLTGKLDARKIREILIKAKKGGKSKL
Chain of Retinoic acid receptor RXR-alpha (Homo sapiens) (P19793 whole entry, looked up): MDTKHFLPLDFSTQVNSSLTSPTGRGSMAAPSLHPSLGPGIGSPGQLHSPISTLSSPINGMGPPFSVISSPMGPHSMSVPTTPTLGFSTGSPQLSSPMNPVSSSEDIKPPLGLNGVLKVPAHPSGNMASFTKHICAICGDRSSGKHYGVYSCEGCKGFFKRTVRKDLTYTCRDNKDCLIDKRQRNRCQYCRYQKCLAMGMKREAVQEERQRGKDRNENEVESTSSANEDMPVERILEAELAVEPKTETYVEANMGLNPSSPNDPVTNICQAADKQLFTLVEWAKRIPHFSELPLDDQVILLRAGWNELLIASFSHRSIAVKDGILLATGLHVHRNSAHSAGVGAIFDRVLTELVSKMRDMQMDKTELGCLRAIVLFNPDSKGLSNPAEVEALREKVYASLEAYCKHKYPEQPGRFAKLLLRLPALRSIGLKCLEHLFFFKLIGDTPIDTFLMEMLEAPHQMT

CCCCCCC(O)CO (stereo not given)
inactive: outcome [1] | outcome [2] | Potency [3] | outcome [4] | outcome [5] | outcome [6] | outcome [7] | Potency [8] | Potency [10] | outcome [11] | outcome [12] | Potency [13] | outcome [14] | Potency [15] | outcome [16] | outcome [17] | outcome [18]
active: Potency [9] 12.3 µM

CCCCc1ccc(Cl)cc1
inactive: outcome [1] | outcome [2] | Potency [3] | outcome [4] | outcome [5] | outcome [6] | outcome [7] | Potency [8] | Potency [9] | Potency [10] | outcome [11] | outcome [12] | Potency [13] | outcome [14] | Potency [15] | outcome [16] | outcome [17] | outcome [18]

CC12CCCC=C1C(=O)OC2=O (stereo not given)
inactive: outcome [1] | outcome [2] | Potency [3] | outcome [4] | outcome [5] | outcome [6] | outcome [7] | Potency [8] | Potency [9] | Potency [10] | outcome [11] | outcome [12] | Potency [13] | outcome [14] | Potency [15] | outcome [16] | outcome [17] | outcome [18]

Cc1cc(C)c(C)c(C)c1
inactive: outcome [1] | outcome [2] | Potency [3] | outcome [4] | outcome [5] | outcome [6] | outcome [7] | Potency [8] | Potency [9] | Potency [10] | outcome [11] | outcome [12] | Potency [13] | outcome [14] | Potency [15] | outcome [16] | outcome [17] | outcome [18]

CC(=O)/C=C/C=C1/C2CCC(C2)C1(C)C (stereo not given)
inactive: outcome [1] | outcome [2] | Potency [3] | outcome [4] | outcome [5] | outcome [6] | outcome [7] | Potency [8] | Potency [9] | Potency [10] | outcome [11] | outcome [12] | Potency [13] | outcome [14] | Potency [15] | outcome [16] | outcome [17] | outcome [18]

N=C(N)S(=O)O
inactive: outcome [1] | outcome [2] | Potency [3] | outcome [4] | outcome [5] | outcome [6] | outcome [7] | Potency [8] | Potency [9] | Potency [10] | outcome [11] | outcome [12] | Potency [13] | outcome [14] | Potency [15] | outcome [16] | outcome [17] | outcome [18]

NC[C@H]1O[C@H](O[C@H]2[C@H](O)[C@@H](O[C@H]3O[C@H](CO)[C@@H](O)[C@H](N)[C@H]3O)[C@H](N)C[C@@H]2N)[C@H](N)[C@@H](O)[C@@H]1O
inactive: outcome [1] | outcome [2] | Potency [3] | outcome [4] | activity, negative = cytotoxicity [5] 0.5% [at 19 µM] | activity change, negative = inhibition [6] -19.4% [at 19 µM] | viability change, negative = cytotoxic [7] 1.49% [at 15.8 µM] | activation [8] 0.424% [at 15.8 µM] | activation [9] 4.18% [at 15.8 µM] | activity change, negative = cytotoxicity [10] 3.13% [at 15.8 µM] | activity change, negative = cytotoxicity [11] -1.43% [at 19 µM] | activity, negative = inhibition [12] -0.0699% [at 19 µM] | Potency [13] | viability change, negative = cytotoxic [14] 2% [at 19 µM] | activity change, negative = inhibition [15] -4.17% [at 23.6 µM] | viability change, negative = cytotoxic [16] -10.3% [at 19 µM] | activity change, negative = cytotoxicity [17] -13.6% [at 19 µM] | viability change, negative = cytotoxic [18] 1.41% [at 19 µM]

CCN(CC)CC(=O)Oc1ccc(NC(C)=O)cc1
inactive: outcome [1] | outcome [2] | Potency [3] | outcome [4] | outcome [5] | outcome [6] | outcome [7] | Potency [8] | Potency [9] | Potency [10] | outcome [11] | outcome [12] | Potency [13] | outcome [14] | Potency [15] | outcome [16] | outcome [17] | outcome [18]

Cc1cccc(N)n1
inactive: outcome [1] | outcome [2] | Potency [3] | outcome [4] | outcome [5] | outcome [6] | outcome [7] | Potency [8] | Potency [9] | Potency [10] | outcome [11] | outcome [12] | Potency [13] | outcome [14] | Potency [15] | outcome [16] | outcome [17] | outcome [18]

Cc1ccc(O)c(C(=O)c2ccccc2)c1
inactive: outcome [2] | Potency [3] | outcome [4] | outcome [5] | outcome [6] | outcome [7] | Potency [8] | Potency [9] | Potency [10] | outcome [11] | outcome [12] | Potency [13] | outcome [14] | Potency [15] | outcome [16] | outcome [17] | outcome [18]

COC(=O)c1ccc(C(=O)O)cc1
inactive: outcome [2] | Potency [3] | outcome [4] | outcome [5] | outcome [6] | outcome [7] | Potency [8] | Potency [9] | Potency [10] | outcome [11] | outcome [12] | Potency [13] | outcome [14] | Potency [15] | outcome [16] | outcome [17] | outcome [18]

CN(C)CCc1c[nH]c2ccc(C[C@H]3COC(=O)N3)cc12
inactive: outcome [1] | outcome [2] | Potency [3] | outcome [4] | outcome [5] | outcome [6] | outcome [7] | Potency [8] | Potency [9] | Potency [10] | outcome [11] | outcome [12] | Potency [13] | outcome [14] | Potency [15] | outcome [16] | outcome [17] | outcome [18]

CCCC(=O)OC
inactive: outcome [1] | outcome [2] | Potency [3] | outcome [4] | outcome [5] | outcome [6] | outcome [7] | Potency [8] | Potency [9] | Potency [10] | outcome [11] | outcome [12] | Potency [13] | outcome [14] | Potency [15] | outcome [16] | outcome [17] | outcome [18]

CC(=O)c1ccc(O)c(C(N)=O)c1
inactive: outcome [1] | outcome [2] | Potency [3] | outcome [4] | outcome [5] | outcome [6] | outcome [7] | Potency [8] | Potency [9] | Potency [10] | outcome [11] | outcome [12] | Potency [13] | outcome [14] | Potency [15] | outcome [16] | outcome [17] | outcome [18]
